# Assays:
# Test in all cases: DAPPL (digital affinity profiling via proximity ligation, sequencing); 10 mM Tris-HCl pH 7.5, 50 mM NaCl, 1 mM DTT, 4% glycerol, room temperature, 30 min; GST-TFs on glutathione beads, 16-mer random dsDNA library, 0.1% formaldehyde crosslink after washing; high values mean tight binding
# FLI1 = target: T1, FLI1 (Homo sapiens, UniProt Q01543 1-452); conditions: protein: recombinant; tags: N-terminal GST; dsDNA, one strand shown
# T1 sequence: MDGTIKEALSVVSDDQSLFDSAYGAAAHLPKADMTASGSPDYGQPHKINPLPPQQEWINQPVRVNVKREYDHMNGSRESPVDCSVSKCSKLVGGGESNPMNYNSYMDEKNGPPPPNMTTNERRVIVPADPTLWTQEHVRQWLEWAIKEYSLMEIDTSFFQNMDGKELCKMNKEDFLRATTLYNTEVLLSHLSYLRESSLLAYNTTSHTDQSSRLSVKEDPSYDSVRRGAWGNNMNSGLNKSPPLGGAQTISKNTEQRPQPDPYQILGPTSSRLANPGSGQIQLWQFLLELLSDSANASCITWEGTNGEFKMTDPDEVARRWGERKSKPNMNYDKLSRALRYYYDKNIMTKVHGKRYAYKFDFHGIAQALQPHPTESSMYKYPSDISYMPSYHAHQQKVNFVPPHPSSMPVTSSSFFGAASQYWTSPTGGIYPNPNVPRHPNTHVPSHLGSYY
# In short: (§1)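 GST fusions of human transcription factors were expressed in yeast and captured with glutathione beads. Once given DNA barcodes and pooled alongside a tag-only sample, they were incubated for 30 min at room temperature with 200 nmole of a random double-stranded 16-mer DNA library in Tris/NaCl/DTT/glycerol buffer, then washed, crosslinked (0.1% formaldehyde), proximity-ligated, PCR-amplified and sequenced on an Illumina NextSeq500. The binding signal of each hexamer is its read frequency for a factor divided by its frequency for the tag-only sample.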
# ELK1 = target: T2, ELK1 (Homo sapiens, UniProt P19419 1-428); conditions: protein: recombinant; tags: N-terminal GST; dsDNA, one strand shown
# T2 sequence: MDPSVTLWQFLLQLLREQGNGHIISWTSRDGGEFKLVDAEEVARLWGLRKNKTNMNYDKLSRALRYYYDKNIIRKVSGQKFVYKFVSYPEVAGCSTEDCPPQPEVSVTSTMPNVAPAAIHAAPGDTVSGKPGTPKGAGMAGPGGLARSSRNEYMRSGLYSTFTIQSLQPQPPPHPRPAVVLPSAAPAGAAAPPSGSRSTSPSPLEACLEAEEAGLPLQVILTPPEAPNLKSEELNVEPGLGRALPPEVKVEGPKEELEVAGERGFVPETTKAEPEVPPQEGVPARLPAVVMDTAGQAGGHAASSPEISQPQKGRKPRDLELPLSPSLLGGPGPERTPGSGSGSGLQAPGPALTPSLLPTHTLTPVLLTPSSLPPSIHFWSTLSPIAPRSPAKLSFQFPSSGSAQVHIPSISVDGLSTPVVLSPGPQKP
# In short: as §1
# GABPA = target: T3, GABPA (Homo sapiens, UniProt Q06546 1-454); conditions: protein: recombinant; tags: N-terminal GST; dsDNA, one strand shown
# T3 sequence: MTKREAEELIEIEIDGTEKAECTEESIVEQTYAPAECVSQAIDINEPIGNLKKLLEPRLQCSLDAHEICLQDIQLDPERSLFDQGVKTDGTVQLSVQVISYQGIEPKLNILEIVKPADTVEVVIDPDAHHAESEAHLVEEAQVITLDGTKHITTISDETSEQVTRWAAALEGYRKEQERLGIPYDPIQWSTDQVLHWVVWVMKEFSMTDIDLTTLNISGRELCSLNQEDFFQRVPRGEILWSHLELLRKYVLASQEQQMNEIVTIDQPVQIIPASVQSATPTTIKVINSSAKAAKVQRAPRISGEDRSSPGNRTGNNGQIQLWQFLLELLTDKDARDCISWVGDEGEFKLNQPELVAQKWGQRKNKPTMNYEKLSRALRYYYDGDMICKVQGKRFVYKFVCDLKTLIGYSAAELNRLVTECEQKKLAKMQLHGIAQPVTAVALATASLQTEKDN
# In short: as §1
# ERG = target: T4, ERG (Homo sapiens, UniProt P11308 1-479); conditions: protein: recombinant; tags: N-terminal GST; dsDNA, one strand shown
# T4 sequence: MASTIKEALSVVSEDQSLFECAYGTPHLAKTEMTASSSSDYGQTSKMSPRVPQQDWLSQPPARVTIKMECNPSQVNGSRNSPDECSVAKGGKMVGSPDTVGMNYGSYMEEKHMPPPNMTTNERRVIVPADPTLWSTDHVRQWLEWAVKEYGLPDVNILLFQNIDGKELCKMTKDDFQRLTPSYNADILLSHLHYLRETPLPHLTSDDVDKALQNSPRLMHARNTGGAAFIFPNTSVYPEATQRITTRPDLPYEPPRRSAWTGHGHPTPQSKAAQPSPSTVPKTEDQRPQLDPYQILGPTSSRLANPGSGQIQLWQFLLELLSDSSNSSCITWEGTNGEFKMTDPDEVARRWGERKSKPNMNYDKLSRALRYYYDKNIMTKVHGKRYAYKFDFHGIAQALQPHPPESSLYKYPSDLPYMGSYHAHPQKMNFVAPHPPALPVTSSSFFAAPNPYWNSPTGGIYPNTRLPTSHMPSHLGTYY
# In short: as §1
# ELF1 = ELF1 (Homo sapiens, UniProt P32519 1-619); conditions: protein: recombinant; tags: N-terminal GST; dsDNA, one strand shown
# In short: as §1
# EHF = target: T5, EHF (Homo sapiens, UniProt Q9NZC4 1-300); conditions: protein: recombinant; tags: N-terminal GST; dsDNA, one strand shown
# T5 sequence: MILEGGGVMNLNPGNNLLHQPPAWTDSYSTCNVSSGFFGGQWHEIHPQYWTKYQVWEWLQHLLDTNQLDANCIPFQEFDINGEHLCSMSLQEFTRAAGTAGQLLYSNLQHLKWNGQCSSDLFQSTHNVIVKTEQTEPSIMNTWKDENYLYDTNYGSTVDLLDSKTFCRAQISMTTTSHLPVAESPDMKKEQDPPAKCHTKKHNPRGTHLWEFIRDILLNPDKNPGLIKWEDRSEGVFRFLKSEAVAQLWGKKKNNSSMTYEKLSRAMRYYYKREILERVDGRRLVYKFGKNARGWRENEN
# In short: as §1
# SPI1 = SPI1 (Homo sapiens, UniProt P17947 1-270); conditions: protein: recombinant; tags: N-terminal GST; dsDNA, one strand shown
# In short: as §1
# SPIB = SPIB (Homo sapiens, UniProt Q01892 1-262); conditions: protein: recombinant; tags: N-terminal GST; dsDNA, one strand shown
# In short: as §1
# ELK3 = target: T6, ELK3 (Homo sapiens, UniProt P41970 1-407); conditions: protein: recombinant; tags: N-terminal GST; dsDNA, one strand shown
# T6 sequence: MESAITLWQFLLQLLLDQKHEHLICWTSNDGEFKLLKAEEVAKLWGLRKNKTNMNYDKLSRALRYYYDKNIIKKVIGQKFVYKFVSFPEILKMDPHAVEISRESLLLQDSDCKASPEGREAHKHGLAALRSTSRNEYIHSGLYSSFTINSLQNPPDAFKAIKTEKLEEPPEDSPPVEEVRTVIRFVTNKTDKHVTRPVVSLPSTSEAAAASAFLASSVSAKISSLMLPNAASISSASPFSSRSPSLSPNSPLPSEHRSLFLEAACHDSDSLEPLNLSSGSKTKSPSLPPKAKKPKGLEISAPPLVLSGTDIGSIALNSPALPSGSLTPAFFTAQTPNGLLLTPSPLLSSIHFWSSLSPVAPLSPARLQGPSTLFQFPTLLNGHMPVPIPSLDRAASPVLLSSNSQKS
# In short: as §1
# FEV = target: T7, FEV (Homo sapiens, UniProt Q99581 1-238); conditions: protein: recombinant; tags: N-terminal GST; dsDNA, one strand shown
# T7 sequence: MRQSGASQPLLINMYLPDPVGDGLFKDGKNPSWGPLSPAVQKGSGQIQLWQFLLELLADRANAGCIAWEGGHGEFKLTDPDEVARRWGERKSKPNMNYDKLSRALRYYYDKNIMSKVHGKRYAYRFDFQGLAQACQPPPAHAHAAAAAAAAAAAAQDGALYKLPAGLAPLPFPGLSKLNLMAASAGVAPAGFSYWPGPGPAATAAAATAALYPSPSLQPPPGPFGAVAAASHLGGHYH
# In short: as §1
# ETV5 = ETV5 (Homo sapiens, UniProt P41161 1-510); conditions: protein: recombinant; tags: N-terminal GST; dsDNA, one strand shown
# In short: as §1
# HSF1 = HSF1 (Homo sapiens, UniProt Q00613 1-529); conditions: protein: recombinant; tags: N-terminal GST; chain copies: 3; dsDNA, one strand shown
# In short: as §1
# SPIC = target: T8, SPIC (Homo sapiens, UniProt Q8N5J4 1-248); conditions: protein: recombinant; tags: N-terminal GST; dsDNA, one strand shown
# T8 sequence: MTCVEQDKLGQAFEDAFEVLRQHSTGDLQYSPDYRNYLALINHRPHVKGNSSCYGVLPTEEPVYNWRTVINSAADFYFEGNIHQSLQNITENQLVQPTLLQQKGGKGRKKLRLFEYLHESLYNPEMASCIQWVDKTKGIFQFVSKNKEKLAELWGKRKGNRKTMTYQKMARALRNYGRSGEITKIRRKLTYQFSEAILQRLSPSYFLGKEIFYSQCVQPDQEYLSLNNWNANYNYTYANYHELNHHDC
# In short: as §1
# ELF4 = ELF4 (Homo sapiens, UniProt Q99607 1-663); conditions: protein: recombinant; tags: N-terminal GST; dsDNA, one strand shown
# In short: as §1
# ELK4 = target: T9, ELK4 (Homo sapiens, UniProt P28324-2 1-405); conditions: protein: recombinant; tags: N-terminal GST; dsDNA, one strand shown
# T9 sequence: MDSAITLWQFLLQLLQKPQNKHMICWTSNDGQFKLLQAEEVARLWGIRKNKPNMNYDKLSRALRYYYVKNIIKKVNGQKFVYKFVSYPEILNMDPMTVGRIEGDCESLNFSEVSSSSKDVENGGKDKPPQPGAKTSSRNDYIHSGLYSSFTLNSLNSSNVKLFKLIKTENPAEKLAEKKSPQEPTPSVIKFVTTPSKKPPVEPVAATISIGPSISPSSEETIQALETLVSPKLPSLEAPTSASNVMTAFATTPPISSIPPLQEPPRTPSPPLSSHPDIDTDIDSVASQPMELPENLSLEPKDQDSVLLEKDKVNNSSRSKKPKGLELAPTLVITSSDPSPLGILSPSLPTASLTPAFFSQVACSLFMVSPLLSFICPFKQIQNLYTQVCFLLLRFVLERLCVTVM
# In short: as §1
# ETV2 = target: T10, ETV2 (Homo sapiens, UniProt O00321 1-342); conditions: protein: recombinant; tags: N-terminal GST; dsDNA, one strand shown
# T10 sequence: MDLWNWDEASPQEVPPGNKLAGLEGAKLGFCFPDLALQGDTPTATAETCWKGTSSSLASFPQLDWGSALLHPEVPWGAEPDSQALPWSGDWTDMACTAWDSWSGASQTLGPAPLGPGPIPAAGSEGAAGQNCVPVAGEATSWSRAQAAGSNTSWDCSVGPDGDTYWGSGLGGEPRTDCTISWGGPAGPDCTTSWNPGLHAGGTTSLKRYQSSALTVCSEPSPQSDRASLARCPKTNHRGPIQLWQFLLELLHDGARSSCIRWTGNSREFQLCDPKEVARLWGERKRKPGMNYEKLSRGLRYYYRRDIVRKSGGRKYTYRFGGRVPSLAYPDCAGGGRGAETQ
# In short: as §1
# ELF3 = target: T11, ELF3 (Homo sapiens, UniProt P78545 1-371); conditions: protein: recombinant; tags: N-terminal GST; dsDNA, one strand shown
# T11 sequence: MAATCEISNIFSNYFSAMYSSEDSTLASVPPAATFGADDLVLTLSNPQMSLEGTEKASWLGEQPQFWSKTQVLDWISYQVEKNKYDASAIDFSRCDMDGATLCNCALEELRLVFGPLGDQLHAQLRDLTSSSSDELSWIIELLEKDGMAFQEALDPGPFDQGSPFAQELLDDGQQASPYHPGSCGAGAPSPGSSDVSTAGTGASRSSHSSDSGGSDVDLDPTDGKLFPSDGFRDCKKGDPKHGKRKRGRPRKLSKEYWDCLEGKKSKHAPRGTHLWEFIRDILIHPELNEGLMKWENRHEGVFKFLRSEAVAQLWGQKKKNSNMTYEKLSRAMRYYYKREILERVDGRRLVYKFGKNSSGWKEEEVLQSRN
# In short: as §1
# CRX = CRX (Homo sapiens, UniProt O43186 1-299); conditions: protein: recombinant; tags: N-terminal GST; dsDNA, one strand shown
# In short: as §1
# ETV1 = ETV1 (Homo sapiens, UniProt P50549 1-477); conditions: protein: recombinant; tags: N-terminal GST; dsDNA, one strand shown
# In short: as §1
# Sequence of ELF1 (P32519 whole entry): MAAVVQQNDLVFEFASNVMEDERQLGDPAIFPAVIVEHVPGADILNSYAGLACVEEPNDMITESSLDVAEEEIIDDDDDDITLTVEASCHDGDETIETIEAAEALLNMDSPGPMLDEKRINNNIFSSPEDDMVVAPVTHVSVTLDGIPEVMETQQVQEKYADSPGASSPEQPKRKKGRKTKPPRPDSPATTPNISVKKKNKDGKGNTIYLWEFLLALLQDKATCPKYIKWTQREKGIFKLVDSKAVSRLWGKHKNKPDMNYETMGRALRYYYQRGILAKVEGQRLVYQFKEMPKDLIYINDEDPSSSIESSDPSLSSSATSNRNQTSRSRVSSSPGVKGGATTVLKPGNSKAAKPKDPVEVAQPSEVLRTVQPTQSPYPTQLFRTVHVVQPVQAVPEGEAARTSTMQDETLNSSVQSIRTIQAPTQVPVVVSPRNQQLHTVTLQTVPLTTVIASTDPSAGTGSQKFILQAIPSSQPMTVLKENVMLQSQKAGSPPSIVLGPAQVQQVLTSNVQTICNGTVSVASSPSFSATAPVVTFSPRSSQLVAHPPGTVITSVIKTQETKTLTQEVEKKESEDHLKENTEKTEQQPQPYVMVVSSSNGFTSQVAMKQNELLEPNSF
# Sequence of ELF4 (Q99607 whole entry): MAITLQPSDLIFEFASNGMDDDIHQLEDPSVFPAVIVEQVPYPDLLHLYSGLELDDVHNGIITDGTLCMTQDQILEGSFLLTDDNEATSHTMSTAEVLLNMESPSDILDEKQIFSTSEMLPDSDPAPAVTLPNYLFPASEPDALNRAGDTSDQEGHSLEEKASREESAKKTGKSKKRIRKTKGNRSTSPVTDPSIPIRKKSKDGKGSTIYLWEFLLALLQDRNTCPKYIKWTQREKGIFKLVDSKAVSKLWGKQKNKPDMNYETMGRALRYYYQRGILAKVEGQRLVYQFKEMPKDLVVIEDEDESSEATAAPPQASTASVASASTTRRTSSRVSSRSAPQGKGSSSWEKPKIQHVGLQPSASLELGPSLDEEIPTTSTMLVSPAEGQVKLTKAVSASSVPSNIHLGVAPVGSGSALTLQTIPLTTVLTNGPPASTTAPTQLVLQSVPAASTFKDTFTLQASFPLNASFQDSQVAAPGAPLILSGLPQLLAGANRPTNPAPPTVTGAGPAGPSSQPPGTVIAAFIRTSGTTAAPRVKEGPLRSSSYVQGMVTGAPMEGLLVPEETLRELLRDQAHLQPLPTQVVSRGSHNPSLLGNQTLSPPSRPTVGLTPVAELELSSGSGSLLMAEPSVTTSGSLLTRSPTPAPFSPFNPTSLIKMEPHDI
# Sequence of SPIB (Q01892 whole entry): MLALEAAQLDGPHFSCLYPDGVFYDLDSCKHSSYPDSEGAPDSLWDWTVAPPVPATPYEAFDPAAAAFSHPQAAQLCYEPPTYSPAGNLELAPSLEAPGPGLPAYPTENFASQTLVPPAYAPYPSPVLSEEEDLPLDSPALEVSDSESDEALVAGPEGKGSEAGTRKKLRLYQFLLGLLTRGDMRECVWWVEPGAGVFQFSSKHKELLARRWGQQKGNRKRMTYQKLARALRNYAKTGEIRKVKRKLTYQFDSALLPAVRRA
# Sequence of CRX (O43186 whole entry): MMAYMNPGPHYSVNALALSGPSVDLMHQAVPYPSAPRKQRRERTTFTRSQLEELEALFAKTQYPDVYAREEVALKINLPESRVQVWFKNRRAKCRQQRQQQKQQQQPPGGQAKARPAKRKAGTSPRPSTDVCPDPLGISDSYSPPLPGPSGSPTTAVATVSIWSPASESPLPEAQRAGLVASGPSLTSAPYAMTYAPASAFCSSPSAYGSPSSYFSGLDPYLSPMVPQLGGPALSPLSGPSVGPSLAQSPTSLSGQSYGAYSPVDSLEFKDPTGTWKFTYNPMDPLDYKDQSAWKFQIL
# Sequence of ETV5 (P41161 whole entry): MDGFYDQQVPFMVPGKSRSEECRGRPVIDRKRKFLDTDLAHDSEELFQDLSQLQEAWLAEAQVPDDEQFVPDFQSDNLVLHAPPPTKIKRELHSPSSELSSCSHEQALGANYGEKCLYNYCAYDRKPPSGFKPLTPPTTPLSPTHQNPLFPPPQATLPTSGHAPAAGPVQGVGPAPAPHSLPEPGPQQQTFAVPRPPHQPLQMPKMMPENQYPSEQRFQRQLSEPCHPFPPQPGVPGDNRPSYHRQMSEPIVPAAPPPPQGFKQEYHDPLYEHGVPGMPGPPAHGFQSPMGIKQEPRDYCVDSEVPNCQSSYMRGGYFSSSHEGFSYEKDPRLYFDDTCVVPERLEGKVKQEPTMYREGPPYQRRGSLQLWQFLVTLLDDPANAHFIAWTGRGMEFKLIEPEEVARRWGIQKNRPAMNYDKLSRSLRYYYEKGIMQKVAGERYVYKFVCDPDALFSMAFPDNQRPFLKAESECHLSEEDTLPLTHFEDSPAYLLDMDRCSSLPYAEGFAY
# Sequence of ETV1 (P50549 whole entry): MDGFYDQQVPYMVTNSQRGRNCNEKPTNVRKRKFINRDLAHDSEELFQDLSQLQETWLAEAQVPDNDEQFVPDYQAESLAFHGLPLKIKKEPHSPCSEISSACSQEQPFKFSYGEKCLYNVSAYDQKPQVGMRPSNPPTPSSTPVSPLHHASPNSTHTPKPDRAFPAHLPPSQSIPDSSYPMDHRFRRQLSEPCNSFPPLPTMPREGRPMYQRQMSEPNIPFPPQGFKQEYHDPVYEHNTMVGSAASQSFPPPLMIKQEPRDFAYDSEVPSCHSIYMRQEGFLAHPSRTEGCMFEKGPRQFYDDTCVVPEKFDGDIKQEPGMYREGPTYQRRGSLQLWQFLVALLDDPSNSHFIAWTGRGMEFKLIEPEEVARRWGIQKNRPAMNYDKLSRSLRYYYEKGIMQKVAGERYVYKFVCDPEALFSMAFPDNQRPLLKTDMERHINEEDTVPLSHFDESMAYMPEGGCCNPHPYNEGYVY
# Sequence of HSF1 (Q00613 whole entry): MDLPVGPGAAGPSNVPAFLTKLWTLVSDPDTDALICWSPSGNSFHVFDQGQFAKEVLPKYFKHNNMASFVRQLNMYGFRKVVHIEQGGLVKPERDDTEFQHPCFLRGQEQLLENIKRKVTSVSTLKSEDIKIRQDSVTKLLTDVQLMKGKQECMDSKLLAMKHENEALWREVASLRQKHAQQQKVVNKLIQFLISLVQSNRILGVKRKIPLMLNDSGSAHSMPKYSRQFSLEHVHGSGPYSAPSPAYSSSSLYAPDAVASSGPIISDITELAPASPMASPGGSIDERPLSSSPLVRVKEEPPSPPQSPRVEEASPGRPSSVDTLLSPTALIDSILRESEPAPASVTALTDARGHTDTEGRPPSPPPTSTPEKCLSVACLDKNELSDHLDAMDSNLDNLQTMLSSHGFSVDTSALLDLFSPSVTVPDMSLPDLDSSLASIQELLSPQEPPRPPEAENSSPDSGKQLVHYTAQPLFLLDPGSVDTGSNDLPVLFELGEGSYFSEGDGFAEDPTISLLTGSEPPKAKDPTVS
sequence,measurement,setting,value
CCGACT,binding signal,FLI1,"1.43 fold enrichment (6-mer frequency, TF over GST control)"
same,binding signal,ELK1,"1.6 fold enrichment (6-mer frequency, TF over GST control)"
same,binding signal,GABPA,"1.48 fold enrichment (6-mer frequency, TF over GST control)"
same,binding signal,ERG,"1.52 fold enrichment (6-mer frequency, TF over GST control)"
same,binding signal,ELF1,"1.44 fold enrichment (6-mer frequency, TF over GST control)"
same,binding signal,EHF,"1.48 fold enrichment (6-mer frequency, TF over GST control)"
same,binding signal,SPI1,"1.4 fold enrichment (6-mer frequency, TF over GST control)"
same,binding signal,SPIB,"1.64 fold enrichment (6-mer frequency, TF over GST control)"
same,binding signal,ELK3,"1.58 fold enrichment (6-mer frequency, TF over GST control)"
same,binding signal,FEV,"1.52 fold enrichment (6-mer frequency, TF over GST control)"
same,binding signal,ETV5,"1.44 fold enrichment (6-mer frequency, TF over GST control)"
same,binding signal,HSF1,"1.29 fold enrichment (6-mer frequency, TF over GST control)"
same,binding signal,SPIC,"1.53 fold enrichment (6-mer frequency, TF over GST control)"
same,binding signal,ELF4,"1.52 fold enrichment (6-mer frequency, TF over GST control)"
same,binding signal,ELK4,"1.56 fold enrichment (6-mer frequency, TF over GST control)"
same,binding signal,ETV2,"1.46 fold enrichment (6-mer frequency, TF over GST control)"
same,binding signal,ELF3,"1.55 fold enrichment (6-mer frequency, TF over GST control)"
same,binding signal,CRX,"1.45 fold enrichment (6-mer frequency, TF over GST control)"
same,binding signal,ETV1,"1.6 fold enrichment (6-mer frequency, TF over GST control)"

# Reference: PMC7862700, “An all-to-all approach to the identification of sequence-specific readers for epigenetic DNA modifications on cytosine”
